Compounds with a hit are over-represented: about 8.3% of the library has one in this group of screens.
Lassa entry inh: blocks Lassa virus binding to or entry into cells. Lassa virus pseudotype entry inhibition, cell reporter. Potency, µM (titrated, usually from 37.9 µM), for the others: top-dose activity change, negative = inhibition, hits mostly inhibitors. 300,000 tested, 1.2% active. AID 540256; calls by dose curve; tested in HEK293 cells; further: potency means the concentration at half of the fitted maximal effect; nearly all actives have a fitted effect of over 50% in size
FMDV inh: foot and mouth disease virus antiviral activity. 410,000 tested, 1.2% active. AID 1159524. FMDV antiviral cell-based qHTS. Potency, µM (series often up to 57.9 µM), for the others: at the highest dose activity change, negative = inhibition, hits mostly inhibitors; calls by dose curve; tested in HEK293T cells; further: read-out not given here; potency means the concentration at half of the fitted maximal effect; nearly all actives have a fitted effect of over 45% in size
Marburg entry inh: Marburg virus entry inhibition; Potency, µM (doses to about 37.8 µM), for the others: at the top dose activity change, negative = inhibition, most hits filed as inhibitors; 300,000 tested, 1.8% active; Marburg virus pseudotyped entry inhibition, cell reporter; calls by dose curve; tested in HEK293 cells; further: potency means the concentration at half of the fitted maximal effect
HCV inhibitor: inhibitors of hepatitis C virus infection; Huh7.5.1 HCVcc-Cre infection, luciferase reporter, 44 h; Potency, µM (titrated, usually from 41.8 µM), for inactives: top-dose activity change, negative = inhibition, most hits filed as inhibitors; 340,000 tested, 3.4% active; AID 651820; further: potency means the concentration at half of the fitted maximal effect
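Whole-lifecycle infectious HCVcc-Cre system; cells 1,000/well, compound then virus (~0.5 moi) added 4 h after plating, 44 h culture. Luciferase read 15 sec following 15 min substrate incubation, room temp.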
HCMV antiviral: inhibitors of human cytomegalovirus | HFF cells, HCMV-luciferase reporter, 72 h; hits give low values | AID 1259415 | activity change, negative = inhibition, % at 57.5 µM | 410,000 tested, 4.5% active; in the data active means activity change below about -60%; inconclusive means no clear call, values can overlap the other calls; inactive means above about -39%
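Two compound doses tested in HFFs infected with HCMV-luciferase, MOI 1 PFU/cell, 72 h at 37C. Lysate luminescence read with OneGlo; data normalized against buffer-only and 10uM Salinomycin inhibitor controls.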
FBPA Giardia inh: inhibitors of Giardia lamblia fructose-1,6-bisphosphate aldolase; A8B2U2; purified Giardia FBPA; Potency, µM (series often up to 59.6 µM), for inactives: top-dose activity, negative = inhibition, most hits filed as inhibitors; 290,000 tested, 0.71% active; AID 2451; further: potency means the concentration at half of the fitted maximal effect; nearly all actives have a fitted effect of over 55% in size
Target sequence (A8B2U2 whole entry, looked up): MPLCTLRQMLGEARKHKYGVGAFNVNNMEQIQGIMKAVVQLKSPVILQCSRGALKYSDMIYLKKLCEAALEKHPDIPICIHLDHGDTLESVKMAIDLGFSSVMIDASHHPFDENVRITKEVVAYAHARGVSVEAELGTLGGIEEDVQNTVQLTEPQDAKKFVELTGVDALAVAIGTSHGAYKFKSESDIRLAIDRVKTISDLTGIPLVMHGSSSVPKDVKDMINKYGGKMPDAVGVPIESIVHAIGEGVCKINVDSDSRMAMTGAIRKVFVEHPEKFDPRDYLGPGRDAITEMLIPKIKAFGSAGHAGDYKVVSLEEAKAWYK
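Giardia FBPA (40 nM reagent) was preincubated 10 min at RT with compound (up to 57.5 uM final), then substrate plus GAPDH/TPI/NAD/arsenate coupling system with diaphorase/resazurin was added; resorufin fluorescence (525/598 nm) was read after 20 min.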
Active calls of the source: *; ? = inconclusive; nt = no result shown; + = active, no number; ! = repeats disagree; [ ] = dose if it differs, or a comment. Unless noted, the call rests on the fitted dose curve; in most records, active means well fitted curve in the direction sought with a large enough effect; inconclusive means small, poorly fitted or top-dose-only effect, or another doubt; inactive means no such curve, though single readings can be large; an effect the other way counts as inactive or inconclusive. On the % scale 0 is the no-effect control and ±100 the full control effect.

SMILES	Lassa entry inh	FMDV inh	Marburg entry inh	HCV inhibitor	HCMV antiviral	FBPA Giardia inh
O=C(CSc1nc(-c2ccccc2)nc2c1Cc1ccccc1O2)N1CCCCC1	-13%[46.1 µM]	-24%	1%[46.1 µM]	nt	16	nt
COc1cc(OC)cc(C(=O)Nc2ccc(Nc3ccccc3)cc2)c1	nt	43%	nt	8.9µM*	-16	13%
Cc1ccc2nc(N3CCOCC3)c(C=O)cc2c1	nt	29%	nt	?	17	-2%
COC(=O)c1c(NC(=O)c2cc(=O)c3ccc(C)c(C)c3o2)sc2c1CCCC2	-7%[46.1 µM]	-18%	18%[46.1 µM]	nt	5	nt
COc1cccc(/C=N/n2c(C)nc3ccccc32)c1OC	3%	0%	-3%	8.9µM*	-9	0%
CCOC(=O)c1c(-c2ccccc2)nc2ccccn12	?	-29%	3%	-7%	-63*	-1%
CCN(CC)S(=O)(=O)c1cccc(C(=O)N/N=C/c2ccc(O)c(O)c2O)c1	6%	?	1%	7%	34	4.5µM*
CCc1ccc(NC(=O)c2cc3c(C)nc4ccccc4c3o2)cc1	?	?	?	?	-29	0%
CC(=O)c1sc(-c2ccc(Cl)cc2)nc1C	?	48%	?	8%	-19	2%
CCS(=O)(=O)c1c([N+](=O)[O-])ncn1C	-1%	?	0%	?	27	6%
Cc1ccc(S(=O)(=O)N2CCN(c3ncccn3)CC2)cc1C	-17%[46.1 µM]	-19%	?	-3%	4	nt
COc1ccc(/C=C2\Sc3ccc(C(=O)N4CCN(Cc5ccccc5)CC4)cc3N(C)C2=O)cc1OC	nt	13µM*	nt	3.5µM*	-83*	1%
O=C(N/N=C(\c1ccccc1)c1cccnc1)c1cccc(F)c1	?	?	?	?	-112*	-11%
COC(=O)c1cccc(C(=O)N2CCc3c(C(=O)OC)c(OCc4ccccn4)cc(=O)n3CC2)c1	nt	-8%	nt	nt	nt	nt
COc1ccccc1CN1CC(C(=O)NCC2(O)CCCCC2)CCC1=O (centres undefined)	nt	-8%	nt	nt	-64*	nt
C#CC(=O)N(c1ccc(OC)c(OC)c1)C(C(=O)NC1CCCC1)c1cccs1 (centres undefined)	7.9µM*	?	3.5µM*	0.32µM*	-99*	-2%
CC[C@H]1C(c2cccc(Cl)c2)=NN(c2ccccc2)[C@@H]1CO	nt	nt	nt	nt	nt	-15%[89.2 µM]
CCN(CC)C(=O)Cn1cnc2sc(C(=O)N3CCN(Cc4ccc5c(c4)OCO5)CC3)c(C)c2c1=O	?	-25%	-21%[46.1 µM]	?	-97*	-3%
c1cncc(CNc2nc(-c3cccnc3)nc3ccccc23)c1	?	-17%	-4%[46.1 µM]	22µM*	-12	-2%
COc1ccc(Nc2nc(Nc3ccc(OC)cc3)nc(-n3[nH]c(=O)c(C)c3C)n2)cc1	-16%	-17%	?	10µM*	13	0%
CCCCc1c(C(=O)O)cc(OC)cc1C(=O)O	8%	-14%	-10%	-3%	47	1%
N#Cc1cccc(-c2ccc3ncnc(NCc4ccccc4)c3c2)c1	nt	?	nt	nt	nt	1%
O=C(Cc1ccccc1)N/N=C/c1cc(Br)cc(Cl)c1O	?	-3%	?	?	-18	10%
COc1ccc(Cn2nnnc2C(c2ccc(F)cc2)N2CCN(C3CCCC3)CC2)cc1 (centres undefined)	?	-10%	10µM*	?	38	2%
CCN1C(=O)NC(c2ccco2)C(C(C)=O)=C1C (centres undefined)	nt	nt	26%[14.2 µM]	nt	nt	nt
SMILES	Lassa entry inh	FMDV inh	Marburg entry inh	HCV inhibitor	HCMV antiviral	FBPA Giardia inh
Cn1c2ccccc2c2cc([N+](=O)[O-])ccc21	-2%	-3%	-6%	?	-19	-3%
CC(=O)N1c2ccc(S(=O)(=O)N3CCC(C(=O)Nc4cccc(Cl)c4C)CC3)cc2CC1C (centres undefined)	-7%[46.1 µM]	?	nt	nt	-29	nt
COc1cc(C(=O)NCCc2c[nH]c3ccccc23)ccc1OCc1c(C)noc1C	7.9µM*	?	-26%[46.1 µM]	-28%	48	3%
CC(=O)Nc1ccc(SCC(=O)c2cc(C)n(Cc3cccs3)c2C)cc1	?	22µM*	?	-12%	-77*	1%
COC(=O)C1=C(C(=O)OC)[C@@H]2N(C)c3ccccc3[C@@]23C[C@@H](C(=O)OC)N(S(=O)(=O)c2ccc(C(F)(F)F)cc2)C3=N1	nt	nt	nt	nt	nt	-6%[12.9 µM]
CCOc1ccc(-c2nnc3sc(COc4ccc(C)cc4)nn23)cc1	8.2µM*	0%	7%[46.1 µM]	16%	3	4%
CCCCc1ccc(NC(=O)c2ccc(N(C)S(C)(=O)=O)cc2)cc1	-19%	?	?	?	-81*	0%
COc1ccc(CNC(=O)c2ccc(C)cc2)cc1	nt	nt	nt	nt	nt	0%
Cc1cccnc1-c1cccc2c1OC(CNC(=O)C(=O)c1ccccc1)C2 (centres undefined)	nt	-10%	nt	nt	nt	nt
COc1cccc(CN(C)C(=O)c2cccc(S(=O)(=O)N3CCN(c4ccccc4)CC3)c2)c1	nt	?	nt	nt	-29	nt
COc1ccc(-n2c(O)c(/C=C3\C=Nc4ccc(Br)cc43)c(=O)[nH]c2=O)c(OC)c1	?	25µM*	?	-18%	106	-7%
O=C(NCC1CCN(Cc2ccc(F)cc2)CC1)c1cc2ccc3cccnc3c2[nH]1	?	0%	nt	nt	-68*	nt
O=C(NC1CCCCCCC1)c1cc(F)c(F)cc1Cl	nt	43%	nt	18%	-61*	-2%
O=C(CP(=O)(c1ccccc1)c1ccccc1)N/N=C/c1cc(Br)cc(Br)c1O	2.8µM*	-3%	?	?	?	-6%
OC[C@H]1NC[C@@H](O)[C@@H](O)[C@H]1O	nt	-14%	nt	nt	nt	0%
CCCc1nn2c(C)c(-c3ccccc3)nc2s1	?	6%	-24%[46.1 µM]	nt	74	nt
O=C(Cc1ccc(NC(=O)C2CCCN(C(=O)c3ccccc3)C2)cc1)Nc1cccc(C(=O)N2CCCCC2)c1 (centres undefined)	nt	nt	nt	nt	-25	nt
CCCCc1nc2c(c3c1C[C@H](C)OC3)CN(S(=O)(=O)c1ccccc1C(=O)OC)CC2	nt	nt	22%[14.2 µM]	nt	nt	4%[12.9 µM]
O=C(CN1CCCCC1)Nc1nc(-c2ccccc2)cs1	-22%[46.1 µM]	6%	-30%[46.1 µM]	?	nt	3%
COc1ccc(C=NNC(=S)Nc2ccc(F)cc2)cc1OC	?	-6%	?	-6%	-61*	nt
Cc1ccc(NC(=O)c2ccc(Cl)c(NC(=O)c3cccs3)c2)cc1	nt	7%	nt	13µM*	37	nt
c1ccc(Cn2c(CNc3nc4ccccc4n3CCN3CCCCC3)nc3ccccc32)cc1	?	?	?	11µM*	-2	8%
